This note sets out measurements from PubChem BioAssay (Tox21).

A short description of assay [1]: qHTS assay to identify small molecule agonists of the hypoxia (HIF-1) signaling pathway - cell viability counter screen (AID 1224844; calls by dose curve; note: nearly all actives have a fitted effect of over 50% in size; note: potency is the fitted concentration of half-maximal effect). The method, boiled down:
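Tox21 10K compounds were added to HRE-bla ME-180 cells (0.5% dialyzed FBS) and incubated 17 hrs at 37C; ATP-based CellTiter-Glo luminescence then reported cell viability in the same wells.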

Assay [2] in a line: qHTS assay to identify small molecule agonists of H2AX (AID 1224845; active = well fitted activation curve with a large enough effect in the signal ratio in the repeat runs, not every such curve was filed as active; the % refers to the signal ratio; note: potency is the fitted concentration of half-maximal effect). The method, boiled down:
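Wild-type CHO-K1 cells, plated overnight, exposed 3hr at 37C to 15 concentrations (0.76% DMSO final). Lysed, then HTRF anti-pH2AX (S139) cryptate and anti-H2AX-d2 antibodies, 24 hr room temperature; 665/620 nm emission read.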

Assay [3] can be described thus: qHTS assay to identify small molecule agonists of H2AX - cell viability counter screen (AID 1224847; calls by dose curve; note: nearly all actives have a fitted effect of over 30% in size; note: potency is the fitted concentration of half-maximal effect). The procedure, abridged:
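Cells plated first: CHO-K1, 1000 per well in 10% FBS medium, incubated overnight at 37C. Then 15-point compound titration added (final DMSO 0.76%) for 3 hr. Finally CellTiter-Glo added and luminescence read.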
On the technique in general: Quantitative high-throughput screening tests each substance at several concentrations.

The nature of assay [4]: qHTS assay to identify small molecule antagonists of the estrogen related receptor (ERR) signaling pathway from Tox21 library (AID 1224848). Note: nearly all actives have a fitted effect of over 50% in size. Note: potency is the fitted concentration of half-maximal effect. The method, boiled down:
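ERR reporter cell line (from NTP) seeded 2,000 cells/well, rested 6 h at 37 C/5% CO2, then pin-dosed with compounds in DMSO. After 18 h at 37 C, ONE-Glo added; luminescence read after 30 min at room temperature.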

A short description of assay [5]: qHTS RealTime-Glo MT Cell Viability Assay in HepG2 cells - 24 hour (AID 1224867). Note: nearly all actives have a fitted effect of over 50% in size. Note: potency is the fitted concentration of half-maximal effect. The method, boiled down:
(§1)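 Cells + NanoLuc/prosubstrate dispensed (600 cells/well) → 5 h at 37 C/5% CO2 → compounds in DMSO transferred → 40 h incubation at 37 C, luminescence read at 0, 8, 16, 24, 32, 40 h.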

Assay [6] in a line: qHTS RealTime-Glo MT Cell Viability Assay in HEK293 cells - 32 hour (AID 1224868). Note: nearly all actives have a fitted effect of over 50% in size. Note: potency is the fitted concentration of half-maximal effect. The procedure, abridged: (§2)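 Tox21 10K qHTS, HEK293, 600 cells/well, RealTime-Glo reagent co-dispensed with cells; 5 h preincubation, compound by pintool, 37 C, luminescence at 0–40 h.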
Assay [7] can be described thus: A CellTox Green Cytotoxicity Assay to monitor cytotoxicity in HEK293 cells - 0 hour (AID 1224869). Note: nearly all actives have a fitted effect of over 50% in size. The procedure, abridged: (§3)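 Cytotoxicity was tracked continuously in HEK293 cells by a DNA-binding dye excluded from viable cells. Compounds were transferred in DMSO 5 h after seeding; fluorescence was recorded at intervals up to 40 h.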
The nature of assay [8]: qHTS RealTime-Glo MT Cell Viability Assay in HepG2 cells - 40 hour (AID 1224870). Note: nearly all actives have a fitted effect of over 50% in size. Note: potency is the fitted concentration of half-maximal effect. The procedure, abridged: (§4)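 HepG2 cells (600/well) mixed with RealTime-Glo MT reagent, settled 5 h at 37 C/5% CO2 before compound addition. Nonlytic NanoLuc luminescence from viable-cell prosubstrate reduction read repeatedly during 40 h treatment at 37 C.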
The nature of assay [9]: A CellTox Green Cytotoxicity Assay to monitor cytotoxicity in HEK293 cells - 40 hour (AID 1224871). Note: nearly all actives have a fitted effect of over 45% in size. Note: potency is the fitted concentration of half-maximal effect. The method, boiled down: as §3
A short description of assay [10]: qHTS RealTime-Glo MT Cell Viability Assay in HEK293 cells - 16 hour (AID 1224872). Note: nearly all actives have a fitted effect of over 50% in size. Note: potency is the fitted concentration of half-maximal effect. The method, boiled down:
as §2

A short description of assay [11]: qHTS RealTime-Glo MT Cell Viability Assay in HepG2 cells - 8 hour (AID 1224873). Note: nearly all actives have a fitted effect of over 55% in size. The method, boiled down:
as §4

A short description of assay [12]: qHTS RealTime-Glo MT Cell Viability Assay in HEK293 cells - 40 hour (AID 1224874). Note: nearly all actives have a fitted effect of over 50% in size. Note: potency is the fitted concentration of half-maximal effect. To be noted: RealTime-Glo luminescence; max response: stronger effect = lower value. The method, boiled down:
(§5)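 Nonlytic bioluminescent viability monitoring. HEK293 at 600 cells/well with reagent; 5 h settle; compound transfer by pintool; plates held at 37 C and read at set time points.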

A short description of assay [13]: A CellTox Green Cytotoxicity Assay to monitor cytotoxicity in HEK293 cells - 24 hour (AID 1224875). Note: nearly all actives have a fitted effect of over 45% in size. Note: potency is the fitted concentration of half-maximal effect. The procedure, abridged:
as §3

Assay [14] is described as follows: A CellTox Green Cytotoxicity Assay to monitor cytotoxicity in HepG2 cells - 16 hour (AID 1224876). Note: nearly all actives have a fitted effect of over 45% in size. Note: potency is the fitted concentration of half-maximal effect. The procedure, abridged:
(§6)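 Real-time, homogeneous cytotoxicity readout: dead-cell DNA staining by CellTox Green in HepG2 monolayers, fluorescence measured at timed intervals up to 40 h of continuous compound exposure.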

The nature of assay [15]: qHTS RealTime-Glo MT Cell Viability Assay in HepG2 cells - 32 hour (AID 1224877). Note: nearly all actives have a fitted effect of over 55% in size. Note: potency is the fitted concentration of half-maximal effect. The procedure, abridged: as §1
Assay [16] is described as follows: A CellTox Green Cytotoxicity Assay to monitor cytotoxicity in HepG2 cells - 24 hour (AID 1224878). Note: nearly all actives have a fitted effect of over 45% in size. Note: potency is the fitted concentration of half-maximal effect. The method, boiled down:
as §6

A short description of assay [17]: A CellTox Green Cytotoxicity Assay to monitor cytotoxicity in HepG2 cells - 40 hour (AID 1224879). Note: nearly all actives have a fitted effect of over 40% in size. Note: potency is the fitted concentration of half-maximal effect. The method, boiled down: as §6
Assay [18] is described as follows: qHTS RealTime-Glo MT Cell Viability Assay in HEK293 cells - 0 hour (AID 1224880). The procedure, abridged: as §5
Assay [19] is described as follows: qHTS assay to identify small molecule agonists of the estrogen related receptor (ERR) signaling pathway from Tox21 library (AID 1224849; calls by dose curve; note: nearly all actives have a fitted effect of over 15% in size). To be noted: ERR reporter cell line, ONE-Glo luciferase, 18 h; at 92.4 µM (top of the series) unless noted. The method, boiled down:
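Agonist signal is luciferase luminescence from an ERR reporter cell line treated 18 h at 37 C with DMSO-dissolved compounds, read 30 min after ONE-Glo addition at room temperature.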

SMILES strings stand for the structures. Several values for one entry are separate records, joined by “and”; a condition that tells them apart may be missing. Identical values can stand only once. Results filed as inconclusive are left out. A structure can be active in one record and inactive in another. Activity calls are given as the source filed them. Unless noted, calls come from the whole dose curve; as a rule, active = well fitted curve in the direction sought with a large enough effect in the repeat runs; inconclusive = weak or mixed curves; inactive = no such curve, though single readings can be large; an effect the other way counts as inactive or inconclusive.
% is set by controls: 0 for no effect and ±100 for the full control effect.

Take `CCC(C)(C)C(=O)OC1=C(c2ccc(Cl)cc2Cl)C(=O)OC12CCCCC2`: in assay [1], the Potency is 49 µM (active). Moreover, the Potency result in assay [2], in assay [3], in assay [4], in assay [5], in [6] and in [7] was “inactive” throughout. Also, the Potency entry in assay [8], in [9], in assay [10], in assay [11], in assay [13] and in assay [14] was “inactive” in each case. Moreover, the Potency result in assay [15], in assay [16] and in assay [17] was “inactive” in each case. Further, in assay [12], the max response is -14% (inactive).
In the case of `c1ccc2c(c1)[nH]c1cnccc12`, the Potency result in assay [1], in [2], in assay [3], in assay [5], in assay [6] and in assay [7] was “inactive” in each case. Further, the Potency entry in [8], in assay [10], in assay [11], in [13], in assay [14] and in assay [15] was “inactive” throughout. Further, the Potency entry in [16], in assay [17] and in [18] was “inactive” throughout. In addition, in assay [12], the max response is 0.679% (inactive).
Take `CC(C)CC(C)(c1ccc(O)cc1)c1ccc(O)cc1`: the Potency entry in assay [1], in assay [2], in assay [8], in assay [15] and in assay [18] was “inactive” throughout. Moreover, the Potency is 101 µM (active) and 89.8 µM (active) in assay [3]; 54.6 µM (active) and inactive in assay [4]; 39 µM (active) in assay [6]; 55.1 µM (active) in assay [9]; 43.8 µM (active) and inactive in assay [10]; 27600 nM (active) in assay [12]. The Potency in [14] is 43800 nM (active); in assay [16], 43.8 µM (active); in [17], 43.8 µM (active). Further, the activity change, positive = activation in assay [19] is -67.3% (inactive) and -18.5% (inactive).
As for `CCC[CH2][Sn]([CH2]CCC)([CH2]CCC)[O]C(=O)c1ccccc1`, the Potency is 0.549 µM (active) in assay [1]; 505 nM (active) in [2]; 713 nM (active) in assay [3]; 486 nM (active) in [4]; 490 nM (active) in assay [5]; 0.389 µM (active) in assay [6]. Also, the Potency in [8] is 389 nM (active); in assay [9], 0.692 µM (active); in [10], 436 nM (active); in [12] it was 389 nM (active); in assay [13], 1950 nM (active); in assay [14], 692 nM (active). Besides, the Potency was 436 nM (active) in assay [15], 0.692 µM (active) in assay [16] and 0.549 µM (active) in [17]. The activity change, positive = activation in assay [19] is -78% (inactive). Moreover, the Potency result in assay [7] is “inactive”.
On to `CN(C)C(=S)S`, for which the Potency in assay [1] is 1.41 µM (active) and 4.86 µM (active) and 4.36 µM (active); in assay [2], 29 µM (active) and 4.47 µM (active); in assay [5] it was “inactive and 11 µM (active)”; in assay [6], 11.2 µM (active) and 1.73 µM (active) and 11 µM (active); in assay [8] it was “inactive and 9.77 µM (active)”; in assay [9], 9.97 µM (active) and 1.54 µM (active) and 6.92 µM (active). Also, the Potency was 1.94 µM (active) and 12.3 µM (active) in assay [10]; “inactive and 34.7 µM (active)” in [14]; “inactive and 9.77 µM (active)” in assay [15]; 22.3 µM (active) and 5.45 µM (active) and 15.5 µM (active) in assay [16]; 15.8 µM (active) and 4.86 µM (active) and 11 µM (active) in assay [17]. The Potency entry in [3], in [11] and in assay [18] was “inactive” in each case.
In the case of `CC1CCC(C(C)C)C(OC(=O)c2ccccc2N)C1` (stereo not drawn), the Potency in [1] was 38.4 µM (active); in assay [2] it was 88500 nM (active); in assay [3], 88500 nM (active); in assay [4], 53700 nM (active); in assay [6] it was 38.4 µM (active); in assay [10], 34200 nM (active). Moreover, the Potency in assay [12] was 34200 nM (active). Further, the activity change, positive = activation in assay [19] was -55.4% (inactive). For the same molecule, the Potency result in assay [7], in assay [8], in assay [11], in assay [14], in assay [15] and in assay [18] was “inactive” each time.
